MARV entry inh = blocks Marburg virus binding to or entry into cells; Marburg virus pseudotyped entry inhibition, cell reporter; hit rate 1.8% among 300,000; Potency, µM (top dose mostly 37.8 µM), inactives show top-dose activity change, negative = inhibition, hits mostly inhibitors; AID 540276; calls by dose curve; tested in HEK293 cells; also: potency is read from the fitted curve at half-maximal effect
FMDV inh = foot and mouth disease virus antiviral activity; hit rate 1.2% among 410,000; FMDV antiviral cell-based qHTS; Potency, µM (series often up to 57.9 µM), for the others: at the highest dose activity change, negative = inhibition, hits mostly inhibitors; calls by dose curve; tested in HEK293T cells; also: read-out not given here; potency is read from the fitted curve at half-maximal effect; nearly all actives have a fitted effect of over 45% in size
VACV Venus inh = vaccinia inhibition (Venus reporter); Vaccinia virus Venus reporter expression, fluorescence; hit rate 0.46% among 330,000; Potency, µM (titrated, usually from 36.5 µM), inactives show top-dose activity change, negative = inhibition, hits mostly inhibitors; calls by dose curve; tested in A549 cells; also: potency is read from the fitted curve at half-maximal effect; nearly all actives have a fitted effect of over 30% in size
Lassa entry inh = inhibitors of Lassa virus binding or cell entry; AID 540256; Lassa virus pseudotype entry inhibition, cell reporter; hit rate 1.2% among 300,000; Potency, µM (titrated, usually from 37.9 µM), inactives show at the top dose activity change, negative = inhibition, usual class: inhibitors; calls by dose curve; tested in HEK293 cells; also: potency is read from the fitted curve at half-maximal effect; nearly all actives have a fitted effect of over 50% in size
Vaccinia mCherry = vaccinia inhibition (mCherry reporter). hit rate 0.63% among 310,000. Vaccinia virus mCherry reporter infection, fluorescence. Potency, µM (series often up to 36.5 µM), for the others: at the highest dose activity change, negative = inhibition, usual class: inhibitors. AID 720579; calls by dose curve; tested in A549 cells; also: potency is read from the fitted curve at half-maximal effect; nearly all actives have a fitted effect of over 35% in size
HCMV inh = human cytomegalovirus inhibition; activity change, negative = inhibition, % at 57.5 µM; HFF cells, HCMV-luciferase reporter, 72 h; hits give low values; AID 1259415; hit rate 4.5% among 410,000; in the data active = activity change below about -60%; inconclusive = no clear call, values can overlap the other calls; inactive = above about -39%
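Cell-based, HFFs, 1000 cells/well, 16 h 37C; cpds in DMSO + HCMV-luc, MOI 1 PFU/cell; 72 h 37C; OneGlo luminescence after 5 min RT; norm. to buffer vs Salinomycin 10uM.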
* hit, by the source's call; i = inactive; u = inconclusive; x = no result given; ! = not active in a repeat; [ ] = dose if it differs, or a comment. Compounds with a hit are over-represented: about 6.5% of the library has one in this group of screens. % is scaled to controls: 0 for no effect and ±100 for the full control effect.

SMILES	MARV entry inh	FMDV inh	VACV Venus inh	Lassa entry inh	Vaccinia mCherry	HCMV inh
O=C1C(=O)C(c2ccc(O)cc2O)Oc2cc(O)cc(O)c21 (stereo not given)	x	x	4%	x	29%	x
COc1ccc(CCN(C)CCc2ccc(OC)c(OC)c2)cc1OC	5µM*!	-18%	-7%	-22%	-13%	-7
COc1ccc(CCNc2oc(COc3ccccc3F)nc2C#N)cc1OC	u	0%	-26%	u	i	-3
Cc1cc(NCc2ccccn2)nc2ccccc12	-2%	x	-10%	17%	-1%	-6
CCCNc1c(NS(=O)(=O)c2c(F)c(F)c(F)c(F)c2F)c(=O)oc2ccccc12	x	-7%	u	x	5µM*	-16
CCOC(=O)N1CCN(S(=O)(=O)c2ccc(C(=O)NNc3nc4c(C)cccc4s3)cc2)CC1	u	u	-20%	u	-10%	-103*
Cc1ccccc1CN1CCNC(=O)C1CC(=O)NC1CCCCCCC1 (stereo not given)	-10%[46.1 µM]	31%	-19%	16%[46.1 µM]	-21%	28
COCCn1c(C)cc(C(=O)COC(=O)CNC(=O)c2ccccc2)c1C	-7%[46.1 µM]	25µM*	-11%	-18%	i	-35
COc1cc(/C=C/c2ccc3cccc([N+](=O)[O-])c3n2)ccc1OCC#N	u	-23%	-19%	u	u	-93*
COc1ccc(S(=O)(=O)N2CCc3ccccc32)cc1OC	u	1%	-28%	u	6%	-22
CCNc1c(NC(=O)c2ccccc2OCC)c(=O)oc2ccccc12	5%[46.1 µM]	-2%	0%	-11%[46.1 µM]	-4%	21
COCc1[nH]nc2c1[C@@H](c1sccc1C)C(C#N)=C(N)O2	-12%	x	x	x	x	x
O=C(NCC1Cc2cc(-c3cncnc3)cc(Cl)c2O1)c1cccc(Cn2cccn2)c1 (stereo not given)	x	6%	-3%	x	-3%	x
Cc1ccccc1Nc1nc(N)nc(CSc2ccc(F)cc2)n1	x	34%	x	x	x	32
CCN(Cc1cccc(S(=O)(=O)O)c1)c1ccc(C(=C2C=CC(=[N+](CC)Cc3cccc(S(=O)(=O)O)c3)C=C2)c2ccccc2S(=O)(=O)[O-])cc1	x	x	-11%	x	u	x
Cc1ccccc1C(c1c(C)n(C)n(-c2ccccc2)c1=O)c1c(C)n(C)n(-c2ccccc2)c1=O	-14%[46.1 µM]	u	18%	19%[46.1 µM]	5%	18
COc1ccc(NC(=O)COC(=O)c2cc(OC)c(OC)cc2NC(=O)c2ccco2)cc1OC	-5%	-8%	x	-15%	x	-66*
CO/N=C/c1ccc(N2CCN(C(=O)c3ccc(F)cc3)CC2)c([N+](=O)[O-])c1	u	20µM*	x	u	x	-29
Cc1nc([N+](=O)[O-])cn1CC(=O)c1ccc2c(c1)OCCO2	x	x	-14%	x	0%	x
CCOC(=O)C1=C(CN2CCN(c3ccc(C)cc3C)CC2)NC(=O)NC1c1ccc(OC)cc1 (stereo not given)	x	u	u	u	-22%	-82*
Cc1cc(C)cc(-n2c3ccc(NC(=O)Cc4cccc5ccccc45)cc3c(=O)n2C)c1	x	-6%	-27%	x	6%	-71*
COC(=O)C1=COC(O[C@H]2OC(CO)[C@H](O)C(O)C2O)[C@H]2C1C(=O)C[C@@H]2C (stereo not given in full)	x	-11%	x	x	x	x
CCN(CC)c1ccc(C(=O)OCc2cc(=O)oc3cc(O)ccc23)cc1	u	u	-15%	15µM*	u	-104*
Cc1sc2ncnc(N3CCN(S(=O)(=O)c4ccccc4)CC3)c2c1C	-9%	20µM*	1%	-12%	i	x
CN1CCN(c2ccc(S(=O)(=O)N3CCCCC3)cc2NC(=O)/C=C/c2ccc(OC(F)F)cc2)CC1	u	-4%	13µM*	u	u	-13
Cc1cc(C)n(-c2nnc(Nc3ccc(C)c(Cl)c3)c3ccccc23)n1	-4%[46.1 µM]	0%	-19%	3%[46.1 µM]	-1%	-98*
CS(=O)(=O)c1nc(-c2ccccc2)cc(-c2ccccc2)c1C#N	13µM*	u	-21%	15µM*	-7%	x
